# PfHsp90 yeast 2 – inhibits growth of yeast expressing Plasmodium falciparum Hsp90 | inhibition, % at 9.4 µM | S. cerevisiae expressing PfHsp90, BacTiter-Glo ATP, 48 h; yeast lacking PDR1 and PDR3 efflux regulators | 0.32% of 310,000 active;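 active = every replicate shows inhibition above about 80%, whatever the replicate mean, limit read from the data; inconclusive = mean inhibition reaches the set limit but some replicate falls short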;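 note: 0% = DMSO neutral controls and 100% = 20 µM radicicol positive controls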
# Shn3 inh set2 – reduces Shn3 3'UTR luciferase signal in osteoblasts; inhibition, % at 12.5 µM; 0.52% of 360,000 active; Clone20 osteoblast Shn3 3'UTR firefly luciferase, 24 h;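 active = mean inhibition of at least 75% with every replicate also reaching 75%; inconclusive = mean inhibition at least 75% but some replicate below; inactive = mean inhibition below 75%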;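 note: 0% = median of neutral control wells and 100% = pilot-screen positive control compound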
# Beta cell apopt – blocks beta cell apoptosis; INS-1E cytokine-induced death, ATP luminescence, 48 h; percent of positive-control rescue, neutral wells zero; protection from apoptosis, % (concentration not given with the values); 0.8% of 300,000 active;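 active = Every replicate reaches about 75%, or at least half do and their mean reaches it too, limit read from the data; inconclusive = At least half of replicates reach the limit but their mean does not; inactive = Under half of replicates reach the limit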;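 note: 0% = cytokine-treated negative control wells and 100% = positive control rescue; higher means more ATP so stronger rescue from cytokine killing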
# CSC inhib – cancer stem cell inhibition; cancer stem cell-like cells viability, luminescence; inhibition, % at 7.5 µM; 1.1% of 300,000 active; in the data active = inhibition above about 75%; inconclusive = no clear call, values can overlap the other calls; tested in HMLE shEcad cells
# Calb FLC – affects C. albicans growth with fluconazole | C. albicans CaCi-2 (fluconazole-resistant clinical isolate) + fluconazole, Alamar Blue growth, 48 h | growth inhibition, % (test concentration not listed) | 0.57% of 300,000 active;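 active = growth inhibition above about 58% in most replicates, limit read from the data, passing the limit was not always enough; inconclusive = exactly half the replicates above a set limit; inactive = most replicates below a set limit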;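 note: all wells also contain fluconazole at 8 µg/ml as a sub-toxic cotreatment; 0% = median of DMSO wells and 100% = median of geldanamycin control wells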
# * = called active by the depositor; ? = inconclusive; / = no result shown. This is a sample that favours compounds with a hit; in the whole collection about 2.2% have one here.
SMILES,PfHsp90 yeast 2,Shn3 inh set2,Beta cell apopt,CSC inhib,Calb FLC
O=C(NCc1ccc(F)cc1)c1ccccc1OCc1ccccc1,-20,19,5,-5,4
Cc1cc(-c2ccccc2)nc(Nc2nc3c(C)cccc3c(=O)[nH]2)n1,-19,-30,/,/,/
Cc1cc(C)c[n+](C2=C([O-])c3ccccc3C(=O)/C2=N\S(=O)(=O)c2cccs2)c1,-16,-4,107*,24,44
O=C(CNc1cccc2ccccc12)N/N=C/c1ccc([N+](=O)[O-])o1,-17,15,118*,13,37
CSC1=NCCN1CCOc1ccccc1,-44,-17,-7,1,3
Nc1ccc(C(=O)N/N=C\c2ccc(OC(=O)c3ccccc3Cl)cc2)cc1,-16,0,2,8,79*
CC(C)Cc1cc(C(=O)Nc2ccc3c(c2)OCO3)no1,-37,-94,2,122*,6
CCc1ccc([C@@H]2CC=C(C(=O)O)[C@H](c3ccc(Cl)cc3)N2S(=O)(=O)c2ccc(C)cc2)cc1,-28,-19,-12,79*,/
COc1cc(/C=C2\COC/C(=C\c3ccc(O)c(OC)c3)C2=O)ccc1O,-4,/,-12,87*,0
O=C(c1cc(COc2c(F)cccc2F)on1)N1CCC(c2ccccc2F)C1 (configuration not stated),-29,-3,1,6,-8
CC(C)(C)NC(=O)NC(=O)CN1CCCc2ccccc21,-2,-31,2,1,114*
C=C[C@]1(C)C=C2C(=O)[C@@]3(O)OC(=O)[C@@]4(CCCC(C)(C)[C@H]34)[C@@]2(O)CC1,/,95*,/,/,/
O=C(NCc1cc([N+](=O)[O-])ccc1O)c1cccnc1Sc1ccccc1Cl,7,3,4,-2,86*
COc1cc(/C=C(\C#N)C(=O)NCc2ccccc2)ccc1OCc1ccc(C(=O)O)cc1,-28,8,5,-1,-8
CCNCCNC(=O)c1c(O)c2ccccc2n(CC)c1=O,3,36,2,-7,4
CC(NC(=O)COC(=O)c1cccc(S(=O)(=O)N2CCCC2)c1)c1ccccc1 (configuration not stated),25,-5,-4,-5,/
CC(C)CC(N)c1csc(NC(=O)c2cc(C(C)(C)C)nn2Cc2ccccc2)n1 (configuration not stated),/,97*,/,/,/
CC1CC1C(=O)N1CCN(S(=O)(=O)c2cc(C(F)(F)F)cc(C(F)(F)F)c2)CC1 (configuration not stated),-1,-19,3,79*,/
Cc1cccc(C)c1N=Nc1c(C)cc(O)cc1C,112*,-40,7,99*,-1
Cc1sc2ncnc(N3CCN(S(=O)(=O)c4ccc(Br)cc4)CC3)c2c1C,-31,83,2,-9,-25
COc1cccc(OCC(O)CN2CCC(CN3C(=O)c4cccc5cccc(c45)C3=O)CC2)c1 (configuration not stated),-30,27,23,13,2
O=S(=O)(c1ccc(NC(=S)NCc2cccnc2)cc1)N1CCCCC1,-1,38,126*,139*,-4
Cc1ccc(-c2nc(NCCCO)c3ccccc3n2)cc1,12,-10,10,-18,8
CCn1c(COc2ccc(=O)n(-c3ccccc3)n2)nnc1SCc1cccc(OC)c1,-31,-13,-4,-16,85*
CC12CC3(C)CC(C)(C1)CC(C(=O)NC(=S)N1CCCC1)(C2)C3,-28,-2,/,10,14
SMILES,PfHsp90 yeast 2,Shn3 inh set2,Beta cell apopt,CSC inhib,Calb FLC
NC(=S)N/N=C/c1ccc(-c2cc(Cl)ccc2Cl)o1,-106,-14,10,28,93*
Cc1cc(C)n(Cc2ccc(NC(=O)c3ccc(COc4ccccc4Br)cc3)cc2)n1,3,58,78*,125*,37
Cc1ccc(-c2ccc([C@H]3[C@@H]4C=CCC[C@@]4(C)C(=O)N3Cc3ccccc3)c(F)c2)cc1,-2,31,5,96*,-3
CCS(=O)(=O)c1ncc(Cl)c(C(=O)Nc2ccc(S(=O)(=O)N(C)c3ccccc3)cc2)n1,4,99*,105*,98*,0
COc1ccc(C(=O)NC2CC2)cc1OC1CCN(Cc2ccc(F)cc2Cl)CC1,-8,12,6,24,-5
COc1ccc(CC(=O)Nc2cccc(S(=O)(=O)N3CCCCCC3)c2)cc1OC,-8,90*,87*,10,-3
CN(C)S(=O)(=O)Nc1ccc(Cc2ccncc2)cc1,/,3,/,/,/
Cc1cccc(NC(=O)c2nc[nH]c2C(=O)N[C@@H](Cc2ccccc2)C(=O)OC(C)(C)C)c1,1,37,13,-19,5
O=C(O)COc1ccccc1C(Nc1ccccn1)c1cc(Cl)c2cccnc2c1O (configuration not stated),11,-7,-8,19,-2

# High-throughput results as filed in PubChem BioAssay.
